Experimental data as given in the supplement of paper PMC6411743.
± gives the standard deviation of the averaged measurements. About 6,200 targets were measured; listed, in parts, are those with the largest changes and a random draw of the rest.

Compound: Nc1ncnc2c1ncn2[C@@H]1O[C@H](COP(=O)(O)OP(=O)(O)NP(=O)(O)O)[C@@H](O)[C@H]1O [adenylyl imidodiphosphate]
Assay: NP40-soluble protein abundance relative to vehicle (solubility fold change) (ratio); higher = more soluble protein in presence of AMP-PNP
Method in brief: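 Values are fold changes against the detergent-processed vehicle, based on vsn-normalised intensities. Jurkat crude lysate was treated at eight concentrations from 0.1 to 10 mM (10 min at room temperature, then 3 min at 37 °C), solubilised with 0.8% NP40 and benzonase, ultracentrifuged and analysed by TMT-labelled LC-MS/MS over three independent experiments.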

Chain of UniProt Q9Y3A2 (Q9Y3A2 whole entry): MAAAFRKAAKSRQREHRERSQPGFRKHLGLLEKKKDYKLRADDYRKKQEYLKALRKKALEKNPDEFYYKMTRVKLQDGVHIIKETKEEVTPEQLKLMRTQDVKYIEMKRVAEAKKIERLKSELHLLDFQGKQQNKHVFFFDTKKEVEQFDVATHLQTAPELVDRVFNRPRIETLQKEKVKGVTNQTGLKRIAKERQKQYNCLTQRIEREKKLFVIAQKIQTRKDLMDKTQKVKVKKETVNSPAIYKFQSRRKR
Chain of UniProt Q9Y639 (Q9Y639 whole entry): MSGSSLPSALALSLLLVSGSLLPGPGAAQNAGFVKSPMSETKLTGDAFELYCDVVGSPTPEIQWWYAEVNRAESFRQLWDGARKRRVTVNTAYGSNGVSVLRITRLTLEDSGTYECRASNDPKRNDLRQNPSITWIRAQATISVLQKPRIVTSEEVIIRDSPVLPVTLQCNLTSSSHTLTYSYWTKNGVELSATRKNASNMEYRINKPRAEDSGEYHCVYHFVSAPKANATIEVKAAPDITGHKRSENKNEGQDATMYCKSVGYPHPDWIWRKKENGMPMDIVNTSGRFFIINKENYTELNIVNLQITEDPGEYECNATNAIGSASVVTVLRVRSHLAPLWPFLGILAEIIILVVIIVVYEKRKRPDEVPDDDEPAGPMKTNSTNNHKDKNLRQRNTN
Chain of UniProt Q9ULF5 (Q9ULF5 whole entry): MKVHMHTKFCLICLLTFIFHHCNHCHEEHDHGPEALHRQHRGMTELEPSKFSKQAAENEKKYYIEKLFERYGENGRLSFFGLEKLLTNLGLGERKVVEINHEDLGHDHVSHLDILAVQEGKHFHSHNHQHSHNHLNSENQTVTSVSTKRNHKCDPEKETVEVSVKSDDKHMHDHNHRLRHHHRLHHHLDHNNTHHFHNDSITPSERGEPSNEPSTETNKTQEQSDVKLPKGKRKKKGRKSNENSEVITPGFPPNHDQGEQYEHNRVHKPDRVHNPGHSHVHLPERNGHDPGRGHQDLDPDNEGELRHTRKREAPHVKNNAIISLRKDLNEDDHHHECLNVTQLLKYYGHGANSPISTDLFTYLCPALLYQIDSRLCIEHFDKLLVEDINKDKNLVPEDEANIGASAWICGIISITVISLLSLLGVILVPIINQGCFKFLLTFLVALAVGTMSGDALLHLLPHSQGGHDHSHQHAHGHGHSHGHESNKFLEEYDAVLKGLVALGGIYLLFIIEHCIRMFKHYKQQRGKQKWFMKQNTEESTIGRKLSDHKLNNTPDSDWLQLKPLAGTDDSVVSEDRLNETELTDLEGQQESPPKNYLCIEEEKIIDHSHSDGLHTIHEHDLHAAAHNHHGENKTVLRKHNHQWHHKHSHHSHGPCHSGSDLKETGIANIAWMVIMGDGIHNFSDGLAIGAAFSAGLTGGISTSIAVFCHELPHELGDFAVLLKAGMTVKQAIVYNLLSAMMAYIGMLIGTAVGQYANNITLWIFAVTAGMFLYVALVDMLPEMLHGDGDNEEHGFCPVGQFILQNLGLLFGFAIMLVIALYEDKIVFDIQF
Chain of UniProt Q9NXX6 (Q9NXX6 whole entry): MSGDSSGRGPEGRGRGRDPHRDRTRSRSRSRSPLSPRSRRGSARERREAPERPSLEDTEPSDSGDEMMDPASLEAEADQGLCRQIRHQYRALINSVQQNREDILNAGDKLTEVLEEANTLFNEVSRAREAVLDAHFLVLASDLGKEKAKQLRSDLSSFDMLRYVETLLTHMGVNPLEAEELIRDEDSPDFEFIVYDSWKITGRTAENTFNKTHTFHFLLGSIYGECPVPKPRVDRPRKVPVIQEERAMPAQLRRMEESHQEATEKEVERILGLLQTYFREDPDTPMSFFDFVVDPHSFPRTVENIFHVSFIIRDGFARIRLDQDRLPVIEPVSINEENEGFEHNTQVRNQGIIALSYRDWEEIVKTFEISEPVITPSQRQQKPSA
Chain of UniProt Q9H773 (Q9H773 whole entry, one chain of several): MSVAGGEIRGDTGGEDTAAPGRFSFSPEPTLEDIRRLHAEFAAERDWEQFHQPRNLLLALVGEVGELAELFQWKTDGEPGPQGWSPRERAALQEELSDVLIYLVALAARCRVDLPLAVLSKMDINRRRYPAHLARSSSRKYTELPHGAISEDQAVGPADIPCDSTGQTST
Chain of UniProt Q9BYX2 (Q9BYX2 whole entry): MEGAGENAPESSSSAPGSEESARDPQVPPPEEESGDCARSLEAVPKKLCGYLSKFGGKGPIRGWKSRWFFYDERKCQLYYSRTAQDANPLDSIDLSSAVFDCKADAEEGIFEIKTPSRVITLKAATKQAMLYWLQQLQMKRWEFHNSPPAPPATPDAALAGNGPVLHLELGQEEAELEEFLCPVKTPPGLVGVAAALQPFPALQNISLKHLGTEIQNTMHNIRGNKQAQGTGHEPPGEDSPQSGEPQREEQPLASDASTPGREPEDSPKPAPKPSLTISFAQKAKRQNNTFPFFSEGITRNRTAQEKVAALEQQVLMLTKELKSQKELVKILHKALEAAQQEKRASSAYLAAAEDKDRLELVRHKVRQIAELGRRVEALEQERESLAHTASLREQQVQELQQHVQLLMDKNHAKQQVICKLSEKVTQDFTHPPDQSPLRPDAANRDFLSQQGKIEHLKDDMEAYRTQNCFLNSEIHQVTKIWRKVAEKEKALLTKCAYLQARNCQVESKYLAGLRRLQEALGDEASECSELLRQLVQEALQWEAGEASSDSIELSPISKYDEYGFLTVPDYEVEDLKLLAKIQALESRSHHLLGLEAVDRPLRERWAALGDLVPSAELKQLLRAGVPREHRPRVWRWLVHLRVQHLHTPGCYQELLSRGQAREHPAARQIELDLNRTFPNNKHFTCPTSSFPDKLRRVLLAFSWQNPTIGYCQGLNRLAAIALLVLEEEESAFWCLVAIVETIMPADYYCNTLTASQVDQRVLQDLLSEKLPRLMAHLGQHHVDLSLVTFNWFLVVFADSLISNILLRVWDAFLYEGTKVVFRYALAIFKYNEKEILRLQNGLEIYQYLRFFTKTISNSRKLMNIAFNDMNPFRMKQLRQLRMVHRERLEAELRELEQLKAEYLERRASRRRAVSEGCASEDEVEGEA
Chain of UniProt Q9BV79 (Q9BV79 whole entry): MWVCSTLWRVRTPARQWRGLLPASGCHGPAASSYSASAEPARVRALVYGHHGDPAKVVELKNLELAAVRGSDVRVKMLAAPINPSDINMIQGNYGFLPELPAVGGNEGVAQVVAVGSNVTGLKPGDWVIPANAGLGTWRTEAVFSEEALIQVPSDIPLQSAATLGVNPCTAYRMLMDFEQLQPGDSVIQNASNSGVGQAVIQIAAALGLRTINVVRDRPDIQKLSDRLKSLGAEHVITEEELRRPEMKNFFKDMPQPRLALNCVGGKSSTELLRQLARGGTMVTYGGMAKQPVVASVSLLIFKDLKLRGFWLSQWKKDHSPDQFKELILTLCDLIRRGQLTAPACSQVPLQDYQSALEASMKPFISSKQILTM
Chain of UniProt Q96T23 (Q96T23 whole entry): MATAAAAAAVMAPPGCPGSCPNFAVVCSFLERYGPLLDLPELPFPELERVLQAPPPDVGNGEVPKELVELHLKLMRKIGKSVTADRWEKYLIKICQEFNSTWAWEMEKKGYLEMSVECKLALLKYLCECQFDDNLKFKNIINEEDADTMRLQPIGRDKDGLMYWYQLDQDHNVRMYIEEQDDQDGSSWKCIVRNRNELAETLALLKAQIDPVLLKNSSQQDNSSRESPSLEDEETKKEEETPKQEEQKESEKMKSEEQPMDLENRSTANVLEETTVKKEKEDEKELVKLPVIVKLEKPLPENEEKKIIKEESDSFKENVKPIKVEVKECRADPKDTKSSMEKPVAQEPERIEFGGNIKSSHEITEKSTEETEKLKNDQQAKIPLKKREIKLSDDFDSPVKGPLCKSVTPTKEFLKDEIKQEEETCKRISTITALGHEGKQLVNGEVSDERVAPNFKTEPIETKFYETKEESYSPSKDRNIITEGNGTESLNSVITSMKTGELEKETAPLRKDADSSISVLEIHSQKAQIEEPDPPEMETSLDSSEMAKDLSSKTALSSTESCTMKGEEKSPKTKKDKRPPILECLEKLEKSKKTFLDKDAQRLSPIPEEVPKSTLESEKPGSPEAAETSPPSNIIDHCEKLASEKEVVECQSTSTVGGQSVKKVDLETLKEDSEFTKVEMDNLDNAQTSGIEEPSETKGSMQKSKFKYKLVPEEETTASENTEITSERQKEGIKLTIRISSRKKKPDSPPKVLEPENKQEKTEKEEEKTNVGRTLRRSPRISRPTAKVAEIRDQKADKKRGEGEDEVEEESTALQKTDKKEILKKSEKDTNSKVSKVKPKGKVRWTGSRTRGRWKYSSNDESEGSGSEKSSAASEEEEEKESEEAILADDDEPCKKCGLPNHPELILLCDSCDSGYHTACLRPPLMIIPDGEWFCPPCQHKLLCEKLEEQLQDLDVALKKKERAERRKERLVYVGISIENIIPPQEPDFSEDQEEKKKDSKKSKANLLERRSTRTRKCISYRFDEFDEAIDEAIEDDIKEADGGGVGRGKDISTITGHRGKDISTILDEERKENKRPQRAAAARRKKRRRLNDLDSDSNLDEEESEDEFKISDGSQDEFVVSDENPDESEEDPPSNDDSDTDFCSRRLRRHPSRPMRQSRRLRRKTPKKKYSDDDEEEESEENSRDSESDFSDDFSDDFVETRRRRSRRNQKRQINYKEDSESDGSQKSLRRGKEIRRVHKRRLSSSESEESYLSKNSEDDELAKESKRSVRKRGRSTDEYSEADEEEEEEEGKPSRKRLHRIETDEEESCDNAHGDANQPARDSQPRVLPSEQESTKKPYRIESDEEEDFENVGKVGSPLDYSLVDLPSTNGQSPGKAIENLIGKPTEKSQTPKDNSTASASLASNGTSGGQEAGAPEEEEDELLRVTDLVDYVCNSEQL
Chain of UniProt Q9Y508 (Q9Y508 whole entry): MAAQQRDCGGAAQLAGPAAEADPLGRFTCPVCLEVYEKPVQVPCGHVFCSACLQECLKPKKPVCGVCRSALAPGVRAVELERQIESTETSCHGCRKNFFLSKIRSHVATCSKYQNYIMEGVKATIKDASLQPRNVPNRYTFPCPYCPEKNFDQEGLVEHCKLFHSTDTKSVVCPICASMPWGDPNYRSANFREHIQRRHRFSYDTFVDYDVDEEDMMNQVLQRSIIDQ

Target	NP40-soluble protein abundance (concentration: 1mM)	NP40-soluble protein abundance (concentration: 2mM)	NP40-soluble protein abundance (concentration: 4mM)	NP40-soluble protein abundance (concentration: 6mM)	NP40-soluble protein abundance (concentration: 8mM)	NP40-soluble protein abundance (concentration: 10mM)
UniProt Q9BYX2|Q9BYX2-2	0.981 ± 0.013	0.9921 ± 0.0015	1 ± 0.028	0.985 ± 0.042	0.972 ± 0.012	0.9639 ± 0.0013
STUB1 (UniProt Q9UNE7)	0.989 ± 0.017	1.02 ± 0.014	0.977 ± 0.018	0.9527 ± 0.0059	0.938 ± 0.018	0.927 ± 0.019
OSTC (UniProt Q9NRP0)	1.02 ± 0.038	1.02 ± 0.025	1.03 ± 0.049	1.03 ± 0.022	1.039 ± 0.0094	1.04 ± 0.015
ANKRA2 (UniProt Q9H9E1)	0.912 ± 0.057	0.91 ± 0.023	0.911 ± 0.025	0.97 ± 0.087	0.99 ± 0.058	0.963 ± 0.05
UniProt Q9H773|H3BSA6	1.03 ± 0.02	1.01 ± 0.019	1.041 ± 0.0073	1.03 ± 0.015	1.01 ± 0.019	1 ± 0.022
UniProt Q96RP9|Q96RP9-2	0.99 ± 0.021	0.981 ± 0.031	0.989 ± 0.02	0.976 ± 0.01	0.972 ± 0.022	0.949 ± 0.029
BCS1L (UniProt Q9Y276)	0.966 ± 0.021	0.874 ± 0.11	0.996 ± 0.024	0.955 ± 0.035	0.982 ± 0.024	0.937 ± 0.035
UniProt Q9NVI7-2	1.08 ± 0.075	1.05 ± 0.073	1.14 ± 0.18	1.29 ± 0.18	1.38 ± 0.24	1.44 ± 0.32
NSMCE4A (UniProt Q9NXX6)	0.993 ± 0.068	0.945 ± 0.067	0.967 ± 0.056	0.933 ± 0.017	0.96 ± 0.026	0.941 ± 0.09
UniProt Q9Y2S0|Q9Y2S0-2|A0A0R4J2F3	1.03 ± 0.024	1.06 ± 0.053	1.08 ± 0.062	1.02 ± 0.018	1.03 ± 0.041	1.07 ± 0.036
CCDC86 (UniProt Q9H6F5)	1.12 ± 0.025	1.17 ± 0.096	1.2 ± 0.017	1.25 ± 0.05	1.31 ± 0.084	1.4 ± 0.13
SUPT16H (UniProt Q9Y5B9)	1.03 ± 0.016	1.01 ± 0.023	1.1 ± 0.049	1.24 ± 0.053	1.33 ± 0.055	1.46 ± 0.12
UniProt Q9UK76	1.08 ± 0.088	1.1 ± 0.08	1.03 ± 0.067	0.982 ± 0.092	0.893 ± 0.037	0.973 ± 0.1
THOC3 (UniProt Q96J01)	1.07 ± 0.069	1.1 ± 0.075	1.17 ± 0.15	1.24 ± 0.16	1.3 ± 0.23	1.34 ± 0.27
TPX2 (UniProt Q9ULW0)	1.09 ± 0.013	1.2 ± 0.077	1.23 ± 0.066	1.27 ± 0.049	1.32 ± 0.072	1.39 ± 0.049
SRPRB (UniProt Q9Y5M8)	1.05 ± 0.021	1.06 ± 0.011	1.04 ± 0.021	1.08 ± 0.014	1.04 ± 0.014	1.08 ± 0.033
PSMD1 (UniProt Q99460)	0.902 ± 0.044	0.887 ± 0.06	0.851 ± 0.094	0.863 ± 0.11	0.848 ± 0.098	0.847 ± 0.13
LSG1 (UniProt Q9H089)	0.993 ± 0.019	0.975 ± 0.033	0.987 ± 0.017	0.926 ± 0.03	0.927 ± 0.034	0.924 ± 0.013
UniProt Q9H0S4|Q9H0S4-2	0.994 ± 0.061	0.981 ± 0.022	1.11 ± 0.089	1.25 ± 0.12	1.39 ± 0.13	1.46 ± 0.14
AASS (UniProt Q9UDR5)	0.9781 ± 0.0043	0.935 ± 0.098	0.969 ± 0.035	0.947 ± 0.021	0.979 ± 0.01	0.939 ± 0.027

Target	NP40-soluble protein abundance (concentration: 1mM)	NP40-soluble protein abundance (concentration: 2mM)	NP40-soluble protein abundance (concentration: 4mM)	NP40-soluble protein abundance (concentration: 6mM)	NP40-soluble protein abundance (concentration: 8mM)	NP40-soluble protein abundance (concentration: 10mM)
RAB23 (UniProt Q9ULC3)	0.9714 ± 0.0024	0.9596 ± 0.0092	0.974 ± 0.029	1.01 ± 0.029	1.03 ± 0.044	1 ± 0.018
NOB1 (UniProt Q9ULX3)	0.972 ± 0.013	0.956 ± 0.027	0.984 ± 0.042	0.966 ± 0.023	1 ± 0.043	1 ± 0.047
MRPL53 (UniProt Q96EL3)	0.987 ± 0.06	1.01 ± 0.023	0.986 ± 0.061	0.98 ± 0.045	1 ± 0.063	1 ± 0.066
UniProt Q9Y5Y5|Q9Y5Y5-2	0.967 ± 0.051	0.97 ± 0.05	0.9611 ± 0.0026	1.04 ± 0.024	1.03 ± 0.032	1.02 ± 0.052
GDE1 (UniProt Q9NZC3)	1.01 ± 0.043	1.02 ± 0.034	1.01 ± 0.03	1.01 ± 0.08	0.995 ± 0.05	1.01 ± 0.06
UTP11 (UniProt Q9Y3A2)	1.02 ± 0.026	1.04 ± 0.037	1.03 ± 0.025	1.05 ± 0.026	1.05 ± 0.018	1.08 ± 0.018
C16orf70 (UniProt Q9BSU1)	1.01 ± 0.056	0.978 ± 0.029	0.982 ± 0.042	1.01 ± 0.018	1.02 ± 0.02	1.05 ± 0.02
UniProt Q9UPT9|Q9UPT9-2	0.953 ± 0.022	0.953 ± 0.035	0.96 ± 0.025	0.922 ± 0.027	0.936 ± 0.021	0.922 ± 0.02
UniProt Q9NVM9	1.03 ± 0.027	1.02 ± 0.04	1.05 ± 0.033	1.02 ± 0.069	1.03 ± 0.075	1.03 ± 0.063
UniProt Q9NYU2|Q9NYU2-2	0.9826 ± 0.0098	0.9 ± 0.12	0.955 ± 0.034	0.917 ± 0.031	0.936 ± 0.04	0.895 ± 0.036
AMDHD2 (UniProt Q9Y303)	0.968 ± 0.016	0.923 ± 0.048	0.949 ± 0.024	0.954 ± 0.024	0.948 ± 0.02	0.922 ± 0.033
UniProt Q9UG63|Q9UG63-2	1.04 ± 0.06	1.15 ± 0.065	1.41 ± 0.054	1.82 ± 0.11	2.25 ± 0.15	2.54 ± 0.26
UniProt Q9BU76|Q9BU76-4	1.03 ± 0.04	1.04 ± 0.052	1 ± 0.067	1.01 ± 0.035	0.99 ± 0.031	0.989 ± 0.038
CHST12 (UniProt Q9NRB3)	1.001 ± 0.0077	0.999 ± 0.01	0.9935 ± 0.0064	1 ± 0.016	1.017 ± 0.0078	1.011 ± 0.0063
UniProt Q9NZQ3|Q9NZQ3-3	1.04 ± 0.066	0.9853 ± 0.0064	1.03 ± 0.045	0.984 ± 0.029	1.02 ± 0.047	0.99 ± 0.014
MECR (UniProt Q9BV79)	1.04 ± 0.021	1.21 ± 0.051	1.07 ± 0.011	1.04 ± 0.024	1.048 ± 0.0045	1.05 ± 0.03
UniProt Q96JP5|A0A0A6YYC7|Q96JP5-2	1.01 ± 0.017	1.05 ± 0.03	1.01 ± 0.021	1.04 ± 0.068	0.987 ± 0.057	1.01 ± 0.046
UCK1 (UniProt Q9HA47)	0.981 ± 0.029	1.01 ± 0.028	1.01 ± 0.011	1.02 ± 0.026	0.9745 ± 0.0089	1.01 ± 0.01
UniProt Q9NXK8|Q9NXK8-2	1.018 ± 0.0035	1 ± 0.031	0.9901 ± 0.0047	0.9994 ± 0.008	1.005 ± 0.0022	0.998 ± 0.024
UBAC1 (UniProt Q9BSL1)	0.965 ± 0.0098	1.01 ± 0.011	0.998 ± 0.028	0.955 ± 0.015	0.932 ± 0.036	0.933 ± 0.034

Target	NP40-soluble protein abundance (concentration: 1mM)	NP40-soluble protein abundance (concentration: 2mM)	NP40-soluble protein abundance (concentration: 4mM)	NP40-soluble protein abundance (concentration: 6mM)	NP40-soluble protein abundance (concentration: 8mM)	NP40-soluble protein abundance (concentration: 10mM)
ZNF512B (UniProt Q96KM6)	1.01 ± 0.017	1.09 ± 0.06	1.1 ± 0.061	1.13 ± 0.044	1.16 ± 0.05	1.17 ± 0.064
HECA (UniProt Q9UBI9)	0.969 ± 0.029	1 ± 0.017	1.02 ± 0.049	1.034 ± 0.0078	1.06 ± 0.046	1.04 ± 0.024
UNK (UniProt Q9C0B0)	1.071 ± 0.0069	1.12 ± 0.056	1.11 ± 0.021	1.09 ± 0.072	1.1 ± 0.045	1.11 ± 0.033
THRAP3 (UniProt Q9Y2W1)	1.11 ± 0.014	1.23 ± 0.1	1.2 ± 0.034	1.31 ± 0.044	1.32 ± 0.028	1.41 ± 0.03
RAB39B (UniProt Q96DA2)	1 ± 0.025	0.934 ± 0.066	0.996 ± 0.019	0.9868 ± 0.0097	0.986 ± 0.015	0.954 ± 0.041
LRRC45 (UniProt Q96CN5)	0.977 ± 0.065	0.919 ± 0.029	0.969 ± 0.022	0.97 ± 0.015	1 ± 0.032	0.956 ± 0.03
UniProt Q9Y462|Q9Y462-3	1 ± 0.032	1.02 ± 0.037	1.012 ± 0.0034	1.01 ± 0.036	1.024 ± 0.0028	1.02 ± 0.013
ATAD5 (UniProt Q96QE3)	1.03 ± 0.026	1.05 ± 0.046	1.08 ± 0.028	1.08 ± 0.031	1.08 ± 0.022	1.12 ± 0.045
UniProt Q9GZY4	0.995 ± 0.024	0.939 ± 0.041	1.01 ± 0.022	0.977 ± 0.015	0.9936 ± 0.0057	1.01 ± 0.051
UniProt Q9Y639|Q9Y639-1	1.01 ± 0.056	1.05 ± 0.055	1.01 ± 0.056	0.986 ± 0.028	0.984 ± 0.055	0.961 ± 0.025
WDR3 (UniProt Q9UNX4)	1.07 ± 0.015	1.09 ± 0.1	1.33 ± 0.039	1.55 ± 0.026	1.8 ± 0.064	1.78 ± 0.15
RNF114 (UniProt Q9Y508)	1.034 ± 0.0076	0.993 ± 0.021	1.03 ± 0.019	1.024 ± 0.0039	1.04 ± 0.018	1 ± 0.013
UniProt Q9Y4E8|Q9Y4E8-3	0.967 ± 0.013	0.963 ± 0.032	1.02 ± 0.041	1 ± 0.048	0.993 ± 0.065	1.01 ± 0.027
HEBP2 (UniProt Q9Y5Z4)	0.978 ± 0.012	0.9687 ± 0.0064	0.952 ± 0.023	0.957 ± 0.021	0.964 ± 0.018	0.926 ± 0.042
UniProt Q9Y5B6|Q9Y5B6-2	1.03 ± 0.048	1.05 ± 0.017	1.07 ± 0.057	1.06 ± 0.051	1.07 ± 0.049	1.14 ± 0.053
UniProt Q9BQ39|A0A087WVC1	1.22 ± 0.068	1.27 ± 0.062	1.35 ± 0.023	1.43 ± 0.04	1.52 ± 0.097	1.5 ± 0.14
UniProt Q96T23|Q96T23-2	1.07 ± 0.026	1.21 ± 0.11	1.32 ± 0.061	1.53 ± 0.18	1.67 ± 0.21	1.93 ± 0.25
SLC39A10 (UniProt Q9ULF5)	0.998 ± 0.021	1.07 ± 0.045	1.01 ± 0.026	1 ± 0.029	0.985 ± 0.04	0.994 ± 0.036
UniProt Q9UM21	1.02 ± 0.058	0.987 ± 0.034	0.981 ± 0.023	1 ± 0.071	1 ± 0.043	0.991 ± 0.023
DDX21 (UniProt Q9NR30)	1.21 ± 0.11	1.25 ± 0.13	1.39 ± 0.23	1.55 ± 0.31	1.66 ± 0.38	1.78 ± 0.4
